PubChem BioAssay AID1347048 (National Center for Advancing Translational Sciences (NCATS), 2019)
The campaign covered roughly 76,000 compounds. About 1,200 (1.6%) were called active. Not shown: some 4% with an inconclusive outcome. Calls come from the whole dose curve. The list comes from a sample in which actives are over-represented; it also holds similar structures and randomly drawn compounds.

What follows are compounds tested against Atrial natriuretic peptide receptor 1 (Homo sapiens) (UniProt P16066) (assay: Natriuretic polypeptide receptor (hNpr1) antagonism - Primary qHTS). Details: HEK293 hNpr1 GloSensor cGMP, ANP-stimulated luminescence; series mostly up to 46.3 µM; activity change, negative = inhibition: at the top concentration.
From the text: Pruritus or itch, is an irritating skin sensation that creates a need to scratch, and ranges from mildly unpleasant and passing to acute and persistent sensations. […] Conventional treatments include topical anti-inflammatory agents, anti-histamines, and emollients, which are aimed at managing the itchy sensation and not the underlying disease. The treatment of pruritus remains a diagnostic and therapeutic challenge. Neurotransmission in the spinal cord from primary pruriceptors to second order neurons is a necessary step that eventually results in the sensation of itch. At this synapse, primary pruriceptors use the neuropeptide natriuretic polypeptide B (NppB) to activate its cognate receptor Natriuretic polypeptide receptor 1 (Npr1) on second order neurons. Inhibition of this step is a new potential strategy to inhibit acute and chronic itch. In order to identify small molecular compounds that can inhibit the Npr1 receptor we developed a high-throughput assay to probe inhibition of the receptor guanylate cyclase Npr1. The assay was designed taking advantage of Promega's GloSensor[TM] technology (Fan, F. et al. 2008). It involves the expression of a cyclic guanosine monophosphate (cGMP) biosensor, comprised of a firefly luciferase variant that was coupled to the cGMP binding domain of human phosphodiesterase 5A, and loading of cells with a cell-permeable luciferase substrate to monitor cGMP production by Npr1 in real time in live cells. In detail, we generated human embryonic kidney 293 cells stably expressing the human Npr1 and the cGMP GloSensor[TM] pGS-40F. Stimulating these cells with the Npr1 agonists human NppA or NppB, luciferase-induced light production could be detected in a dose-dependent manner. We also generated HEK293 cells stably expressing human Npr2 and pGS-40F and cells only expressing pGS-40F to conduct secondary counter screens. In these cells, NppC or sodium nitroprusside were used to stimulate Npr2 or soluble guanylate cyclase which is endogenously expressed in HEK293 cells, respectively. REFERENCE F. Fan, B. F. Binkowski, B. L. Butler, P. F. Stecha, M. K. Lewis, K. V. Wood, Novel genetically encoded biosensors using firefly luciferase. ACS Chem. Biol., 2008, 3: 346-351 .
PROTOCOL TABLES (as described by Inglese J, Shamu CE and Guy RK. 2007) SEQUENCE No. (e.g., 1, 2, 3, etc.); […] (e.g., Cells, Incubation, Reagent, etc.); VALUE and DESCRIPTION. GLOSENSOR PROTOCOL 1. Cells. Seed 1500 HEK293 cGMP-sensor cells expressing hNpr1 per well in 4uL into Greiner 1536-well white/solid bottom high base, tissue culture-treated plates. 2. Incubation. Incubate plated cells at 37C in 5% CO2, 95% RH overnight. 3. Reagent. Add 1uL per well GloSensor reagent from Promega (2% final concentration) or CO2 independent media vehicle control to respective columns of Greiner 1536-well plates. 4. Incubation. Incubate plated cells at room temperature for 2 h, protect from light. 5. Compounds. Library compounds and A-71915 control added at 23 nL per well, transferred by Pin Tool. 6. Incubation. Incubate plated cells for 30 min. at room temperature, protect from light. 7. Detector. GloSensor baseline pre-read luminescence measured using CCD-based camera (Viewlux). 8. Compound. Add 1uL of hNppA peptide to 0.1 nM final concentration to stimulate hNpr1 or CO2 independent media as vehicle control. 9. Incubation. Incubate treated cells at room temperature for 20 min., protect from light. 10. Detector. GloSensor post-hNppA luminescence measured using CCD-based camera (Viewlux). NOTES (numbers refer to Sequence numbers above) 1. HEK293 cells expressing hNpr1 and GIP/pGS-40F grown to 85-95% confluence (48-72 h) in T175 culture flasks (CO2 independent media supplemented with 10% FBS, 1% Pen/Strep antibiotics and 1 ug/mL puromycin). Trypsinize and harvest cells from T175 culture flasks and filter through 40 um cell strainer. Cells counted with Invitrogen Countess (30,000,000 - 50,000,000 cells/flask). […]
% is set by controls: 0 for no effect and ±100 for the full control effect; potency is the fitted concentration of half-maximal effect.
Note: nearly all actives have a fitted effect of over 60% in size.

Atrial natriuretic peptide receptor 1 (Homo sapiens), sequence (P16066 whole entry, looked up): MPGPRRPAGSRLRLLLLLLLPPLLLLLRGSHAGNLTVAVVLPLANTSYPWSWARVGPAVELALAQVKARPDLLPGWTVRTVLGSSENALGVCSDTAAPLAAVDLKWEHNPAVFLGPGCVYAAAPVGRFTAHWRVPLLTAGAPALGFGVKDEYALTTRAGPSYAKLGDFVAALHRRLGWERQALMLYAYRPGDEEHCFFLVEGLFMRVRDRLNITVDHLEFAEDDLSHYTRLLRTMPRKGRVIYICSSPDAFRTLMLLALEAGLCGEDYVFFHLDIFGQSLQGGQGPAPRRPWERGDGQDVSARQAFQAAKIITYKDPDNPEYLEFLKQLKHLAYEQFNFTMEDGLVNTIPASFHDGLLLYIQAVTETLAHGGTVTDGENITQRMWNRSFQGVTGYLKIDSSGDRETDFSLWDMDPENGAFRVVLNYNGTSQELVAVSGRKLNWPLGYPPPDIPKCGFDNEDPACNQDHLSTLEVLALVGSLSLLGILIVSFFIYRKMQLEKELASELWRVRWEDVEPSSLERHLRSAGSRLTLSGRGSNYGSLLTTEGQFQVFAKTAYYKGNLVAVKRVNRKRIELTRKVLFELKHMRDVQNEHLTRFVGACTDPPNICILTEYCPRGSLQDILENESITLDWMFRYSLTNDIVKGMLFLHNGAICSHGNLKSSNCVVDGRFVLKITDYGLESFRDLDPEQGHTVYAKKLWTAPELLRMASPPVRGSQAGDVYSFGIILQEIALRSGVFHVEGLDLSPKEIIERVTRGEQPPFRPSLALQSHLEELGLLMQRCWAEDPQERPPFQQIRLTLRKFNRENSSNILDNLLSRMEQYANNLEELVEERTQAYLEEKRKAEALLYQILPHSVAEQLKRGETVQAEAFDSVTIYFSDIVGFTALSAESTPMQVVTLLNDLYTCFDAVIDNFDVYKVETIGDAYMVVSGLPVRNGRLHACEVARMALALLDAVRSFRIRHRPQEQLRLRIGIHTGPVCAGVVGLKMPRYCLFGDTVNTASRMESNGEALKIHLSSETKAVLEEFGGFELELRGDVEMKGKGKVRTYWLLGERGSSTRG

Row | SMILES | activity change, negative = inhibition | Potency
1 | Cc1ncsc1C(=O)N1CCc2c(n(Cc3ccccc3)n(-c3ccccc3)c2=O)C1 | 1.6% [at 70.6 µM] (inactive) | –
2 | O=C(Nc1ccc(Oc2ccccc2)cc1)O[C@@H]1CO[C@H]2[C@@H]1OC[C@@H]2NCC1CC1 | -1.22% [at 70.6 µM] (inactive) | –
3 | COc1cccc(CN2Cc3nc(-c4cc(F)cc(F)c4)ccc3OCC2=O)c1 | -10% [at 70.6 µM] (inactive) | –
4 | O=C(COc1ccc(F)cc1)NC1CCN(c2cn[nH]c(=O)c2)CC1 | 0.664% (inactive) | –
5 | COc1cccc(C(=O)N2CCC(Cc3nc(-c4cnccn4)no3)CC2)c1 | 5.25% (inactive) | –
6 | Cc1ccnc(N2CCC(c3nnc(-c4ccc(F)cc4)o3)CC2)n1 | 4.7% (inactive) | –
7 | CN(Cc1ccccc1)C(=O)C1(C)CCCc2cnc(Nc3cccnc3)nc21 (stereo not given) | -21.7% [at 70.6 µM] (inactive) | –
8 | Cc1ccc(C(=O)N2CCN(c3cc(-c4ccc(Cl)cc4)[nH]n3)CC2)c(C)c1 | – | 6.31 µM (active)
9 | CCCN1CC(Oc2ccc(-c3noc(C4CC4)n3)cc2)C1 | -2.63% (inactive) | –
10 | CC(C)N1Cc2cc(C(=O)Nc3cccc4c3CCCC4)sc2C1 | -13.9% (inactive) | –
11 | O=C1CCCCCN1C1CCN(Cc2ccc(C(F)(F)F)cc2)CC1 | -16.4% (inactive) | –
12 | CC(C)c1cc(C(=O)N2CCC(n3cc(-c4ccccn4)nn3)CC2)n(C)n1 | – | 10 µM (active)
13 | Cc1ccc2nc(C3CCCN(Cc4ccc(C#N)cc4)C3)[nH]c(=O)c2c1 (stereo not given) | – | 14.1 µM (active)
14 | CC(C)(C)C(=O)N1CC[C@@H](CC(=O)O)[C@@H](CCN2CCN(c3cccc(C(F)(F)F)c3)CC2)C1 | 5.62% (inactive) | –
15 | COc1ccc(-c2onc(C)c2C(=O)NCCC(c2ccccc2)c2ccccc2)cc1 | -19.3% (inactive) | –
16 | O=C([C@H]1CCC[C@H](O)C1)N(CCC1=CCCCC1)Cc1ccccc1 | 0.789% (inactive) | –
17 | CN1CCN(Cc2ccc(Nc3ncc(-c4cccnc4)c4c3OCC4)cc2)CC1 | -0.125% [at 70.6 µM] (inactive) | –
18 | COc1ccc(CNC(=O)c2cc3c(s2)CN(C2CC2)C3)cc1OC | -7.63% (inactive) | –
19 | O=C(c1ccccc1)N1CCC(C(=O)N2CCC(Cc3nc(-c4ccc(F)cc4)no3)CC2)CC1 | – | 11.2 µM (active)
20 | Cc1cccc(CN2CCCCCCNC(=O)[C@@H]3CCC[C@@H]32)c1 | -14% (inactive) | –
21 | Cc1ccc2c(c1)nc1n2[C@@H](CNS(=O)(=O)c2ccccc2)COC1 | – | 31.6 µM (active)
22 | CN(C)c1cccc(-c2cnc(Nc3cnccn3)c3c2CCO3)c1 | -2.41% [at 70.6 µM] (inactive) | –
23 | CS(=O)(=O)N1C[C@H]2CCN(C(=O)c3cc(F)ccc3Cl)C[C@H]21 | 11.3% (inactive) | –
24 | Cc1cccc(C(=O)N2CC(Oc3cccc(-c4nc(-c5ccccc5)no4)c3)C2)c1 | -1.57% (inactive) | –
25 | O=C(NC1CCCC1)N1CCCC(c2noc(COc3ccccc3)n2)C1 (stereo not given) | -21.1% (inactive) | –

Row | SMILES | activity change, negative = inhibition | Potency
26 | O=C(Nc1ccc(-c2nnc3n2CCCC3)cc1)c1ccsc1 | -1.56% (inactive) | –
27 | CCc1noc(-c2cn(C3CCN(C(=O)c4cccc(OC)c4)C3)nn2)n1 (stereo not given) | -1.19% (inactive) | –
28 | CCn1c(C2CCCNC2)nn(Cc2noc(-c3ccc(C)cc3)n2)c1=O (stereo not given) | 3.51% (inactive) | –
29 | O=C(Nc1ccccc1)O[C@@H]1CO[C@H]2[C@@H]1OC[C@@H]2NS(=O)(=O)c1cccc2cccnc12 | -9.3% (inactive) | –
30 | COc1ccc(C)cc1NC(=O)Nc1cccc(-c2ccc(N3CCCCC3)nn2)c1 | – | 10 µM (active)
31 | CC1(C(=O)NCC2CCCO2)CCCc2cnc(Nc3ccccc3)nc21 (stereo not given) | 7.26% [at 70.6 µM] (inactive) | –
32 | Cc1nc(CCNS(=O)(=O)c2ccc(Cl)cc2)no1 | 0% (inactive) | –
33 | O=C(NC1CCCC1)N1CCC(Oc2ccc(-c3noc(C4CC4)n3)cc2)C1 (stereo not given) | – | 8.91 µM (active)
34 | Cc1nc(-c2cn(C3CCCN(C(=O)c4cc(F)ccc4F)C3)nn2)no1 (stereo not given) | 0% (inactive) | –
35 | COc1ccc(C(=O)N2CCCC(n3cc(-c4nc(C5CC5)no4)nn3)C2)cc1 (stereo not given) | 2.3% (inactive) | –
36 | COc1ccc(CC(=O)N2CCC(Cc3nc(-c4ccccc4)no3)CC2)cc1OC | – | 10 µM (active)
37 | O=C(c1ccoc1)N1CCN(C(=O)c2nnn3c2COC(c2ccc(Cl)cc2)C3)CC1 (stereo not given) | -24.7% (inactive) | –
38 | O=C(Cc1ccc(F)cc1)N1CCCC(c2nn(-c3ccc(Cl)cc3)c(=O)[nH]2)C1 (stereo not given) | 8.11% (inactive) | –
39 | O=C(Nc1cccnc1)c1ccc2c(c1)OCCN(c1ccccc1)C2 | -21.2% [at 70.6 µM] (inactive) | –
40 | CN(C)c1ccc(C(=O)N2CCN(C(=O)c3nnn4c3COC(c3ccc(Cl)cc3)C4)CC2)cc1 (stereo not given) | -13% (inactive) | –
41 | O=C(c1ccncc1)N1CCC(Oc2ccccc2)C1 (stereo not given) | 0% (inactive) | –
42 | O=c1[nH]c(C2CCCN(Cc3ccc(-c4ccsc4)cc3)C2)nc2ccc(F)cc12 (stereo not given) | -27.1% (inactive) | –
43 | CN(C)C(=O)C1CN(C(=O)Nc2ccc(F)cc2F)CC12CCOCC2 (stereo not given) | -8.52% (inactive) | –
44 | O=C(c1cccc(F)c1)N1CCOC[C@H](Oc2ccc(C(F)(F)F)cc2)C1 | – | 28.2 µM (active)
45 | O=C(Cc1ccc(F)cc1)N1CCC2(CC1)NC(=O)N(c1ccccc1)N2 | -1.52% (inactive) | –
46 | COc1ccc2nc([C@H]3CCN(Cc4ccc(NC(C)=O)cc4)C3)[nH]c2c1 | -1.71% [at 70.6 µM] (inactive) | –
47 | CCn1c2c(c(=O)n1-c1ccccc1)CCN(C(=O)COc1ccccc1)C2 | -0.0947% [at 70.6 µM] (inactive) | –
48 | COc1ccc(-c2noc(CC3CCN(C(=O)Cc4ccc(OC)c(OC)c4)CC3)n2)cc1 | – | 2.82 µM (active)
49 | Cc1nn(-c2ccc(C(C)C)cc2)c(C)c1[C@@H]1C=C[C@@H](NC(=S)NCC(C)C)C1 | – | 28.2 µM (active)
50 | COCC1CN(C2CCC2)CC12CCN(C(=O)CCc1ccccc1)CC2 (stereo not given) | -29.6% (inactive) | –
